PubChem BioAssay AID868 (SRMLSC, 2007)
In all, about 190,000 compounds went through this assay and about 3,500 (1.8%) were called active. This is one part of a sample in which actives are shown more often than they occur.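 How the source made its calls: active means inhibition above a set limit, 3 SD over mean compound inhibition (cut at about 8.4% in these data); inactive means the rest.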

assay: inhibitors of the yeast RAM network, primary screen, dse1pr::URA3 reporter, 5-FOA selection (AID 868);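 further: 0% = DMSO-only wells with no growth and 100% = 10 µM 1-NA-PP1 full growth; inhibition rescues growth on 5-FOA so higher OD means more RAM inhibition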; settings: S. cerevisiae dse1pr::URA3 reporter, 5-FOA growth OD615, 2 d; at 50 µM; active compounds read high; analog-sensitive cbk1-as2 kinase mutant strain

Structure (SMILES) | inhibition
CCOc1c(Cl)cc(/C=N/O)cc1OC | 2.16% (inactive)
CC(C)(C)c1ccc(/C=C/C(=O)NC2CCS(=O)(=O)C2)cc1 (stereo not drawn) | -1.15% (inactive)
CN1CCN(C(=O)CCc2ncc(C(F)(F)F)cc2Cl)CC1 | -0.55% (inactive)
COc1ccc(NS(=O)(=O)c2ccc(NC(=O)c3ccc(N(C)S(C)(=O)=O)cc3)cc2)cc1 | 4.92% (inactive)
COc1ccc(-c2noc(-c3ccc(C)cc3)n2)cc1 | 7.68% (inactive)
CCOC(=O)CSC1=C(C#N)C(c2ccco2)C(C(=O)OCc2ccccc2)=C(C)N1 (stereo not drawn) | 17.6% (active)
CCc1ccc(NC(=O)C(C)OC(=O)/C=C/c2cccc([N+](=O)[O-])c2)cc1 (stereo not drawn) | 2.92% (inactive)
COc1ccc(C=Nc2cccc3ncccc23)cc1 | 0.48% (inactive)
COC(=O)C1=C(C(=O)OC)C(c2cc([N+](=O)[O-])ccc2O)c2sc(=O)[nH]c2S1 (stereo not drawn) | -0.84% (inactive)
CNC(=O)c1[nH]cnc1C(=O)N[C@@H](CC(C)C)C(=O)OC(C)(C)C | 0.13% (inactive)
C/C(N)=C(/C#N)C(=O)COC(=O)CNS(=O)(=O)c1ccc(C)cc1 | -0.96% (inactive)
CC(NC(=S)NC1CCCCC1)C(c1ccccc1)N1CCOCC1 (stereo not drawn) | 0.28% (inactive)
CCOC(=O)c1cc2occc2n1CC(=O)NC1CCC(C)CC1 (stereo not drawn) | 1.74% (inactive)
Nc1ccccc1SCc1cc([N+](=O)[O-])cc2c1OCOC2 | 0.13% (inactive)
Cc1ccccc1OC/C(O)=C(\C#N)c1nc2ccccc2[nH]1 | 10.3% (active)
CSc1nc2ccc(NC(=O)c3c(F)cccc3F)cc2s1 | 4.89% (inactive)
O=C(COC(=O)CCCNC(=O)c1ccc(Cl)cc1)Nc1cc(Cl)ccc1Cl | 14.2% (active)
Clc1ccc2nc(CSc3ccccc3)cn2c1 | 0.13% (inactive)
O=C(c1cc2c(s1)CCC2)N1CCN(c2ccccc2)CC1 | 4.37% (inactive)
O=C(CCCNS(=O)(=O)c1cccc2nsnc12)NCCN1CCN(c2ccccc2F)CC1 | -1.28% (inactive)
O=C(O)C1CCCN(S(=O)(=O)c2cccc3cccnc23)C1 (stereo not drawn) | 2.19% (inactive)

Structure (SMILES) | inhibition
Cc1ccc(Cl)cc1NC(=O)COC(=O)CC(C)(C)C | -1.53% (inactive)
CCN(CC)Cc1nc2sc(C)c(C)c2c(=O)[nH]1 | 2.28% (inactive)
CC(/C=N/NC(=O)c1cc(-c2ccc3ccccc3c2)n[nH]1)=C\c1ccco1 | 2.36% (inactive)
Cc1ccc2nc(COc3ccc(N(C)S(=O)(=O)c4ccccc4)cc3)cc(=O)n2c1 | 2.17% (inactive)
Cc1ccc(C2C3=C(Nc4[nH]n(-c5ccccc5)c(=O)c42)c2ccccc2C3=O)cc1 (stereo not drawn) | 4.88% (inactive)
COCC(C)NCc1cc(Br)ccc1OC (stereo not drawn) | 1.56% (inactive)
Cn1nc(C(F)(F)F)c(C(=O)Nc2cccc(C(F)(F)F)c2)c1SCc1ccc(Cl)cc1 | 7% (inactive)
O=C(Nc1cccc(C(F)(F)F)c1)c1cnccn1 | 3.61% (inactive)
CC(=O)NC1C(Oc2ccc(C)cc2)OC2COC(c3ccco3)OC2C1O (stereo not drawn) | 0.78% (inactive)
COCCN(C(=O)c1ccco1)c1nnc(-c2ccc(OC)cc2)s1 | 4.86% (inactive)
Cc1ccc(-n2c(SCC(=O)N/N=C/C=C/c3ccccc3[N+](=O)[O-])nc3ccccc3c2=O)cc1 | 10.3% (active)
O=C(CSc1nc(-c2ccccc2)cs1)Nc1cccc([N+](=O)[O-])c1 | 11.7% (active)
CC(=O)c1ccc(NC(=S)NC(=O)CC(C)C)cc1 | 0.87% (inactive)
CCC(C)(C)n1nnnc1C(c1cccs1)N1CCN(Cc2ccccc2)CC1 (stereo not drawn) | 0.11% (inactive)
CCOC(=O)c1sc2nc(CSc3ccccc3)[nH]c(=O)c2c1C | 2.26% (inactive)
COc1ccc(-c2[nH]ncc2CN(C)Cc2cc(C)[nH]n2)c(F)c1 | 0.37% (inactive)
CCN(CC(=O)NC(=O)NCc1ccccc1)Cc1nc2ccccc2c(=O)[nH]1 | 0.8% (inactive)
COc1ccc(CC(=O)Nc2c3c(nn2-c2cccc(Cl)c2)CS(=O)C3)cc1 (stereo not drawn) | 2.33% (inactive)
COCCNC(=O)C(OC(=O)c1cccs1)c1ccc(F)cc1 (stereo not drawn) | 0.51% (inactive)
COc1cccc(CC2(CO)CCCN(CC3=Cc4cc(OC)ccc4OC3)C2)c1 (stereo not drawn) | 0.13% (inactive)
O=C1OCC2=C1C(c1ccccc1)CC(=O)N2c1cccc(F)c1 (stereo not drawn) | 0.77% (inactive)

Structure (SMILES) | inhibition
CCOC(=O)NN1C(=O)c2ccccc2NC1c1ccccc1O (stereo not drawn) | -0.54% (inactive)
COc1ccc(Cl)cc1NC(=O)NC(C)C(C)(C)C (stereo not drawn) | 12.8% (active)
COc1ccc(/C(C)=N/NC(=O)CCC(=O)Nc2ccc(Cl)cc2Cl)c(OC)c1 | 0.4% (inactive)
CC1=C(C(=O)OCc2ccccc2)C(c2ccc(C(F)(F)F)cc2)NC(=O)N1CCCCCC(=O)O (stereo not drawn) | 7.19% (inactive)
COc1ccc(-c2nc(-c3ccccc3)no2)c(OC)c1 | -0.68% (inactive)
Cc1ccc(S(=O)(=O)NNC(=O)Nc2cccc3ccccc23)cc1 | 8.69% (active)
Nc1nc(SCc2ccccc2Cl)n[nH]1 | 2.44% (inactive)
Cc1ccc(NC(=S)NC(=O)c2ccc(-c3ccccc3)cc2)c(C)c1 | 8.7% (active)
COc1ccc(C(=O)CN(C(=O)c2ccc(Cl)cc2)N2C(=O)c3ccccc3C2=O)cc1 | 4.27% (inactive)
S=C(NCc1ccc(Cl)cc1)NC12CC3CC(CC(C3)C1)C2 | 5.19% (inactive)
CCc1c(C)sc(NC(=O)/C=C/c2ccc3c(c2)OCO3)c1C(=O)OC | 2.35% (inactive)
Cc1cccc(-n2c(SCC(=O)Nc3cccc(S(=O)(=O)NC4=NCCCCC4)c3)nc3ccccc3c2=O)c1C | 11.7% (active)
O=C1CCCC2=C1C(c1ccccc1)n1c(s/c(=C/c3cccc(F)c3)c1=O)=N2 (stereo not drawn) | 3.98% (inactive)
Cc1ccnc(NS(=O)(=O)c2ccc(NC(=O)c3ccc(S(=O)(=O)N(C)C)cc3)cc2)n1 | -0.41% (inactive)
Cc1ccc(C(=O)N/C(=C\c2ccco2)C(=O)N2CCSCC2)cc1C | -0.85% (inactive)
CC(=O)NC(Cc1ccc(F)c(F)c1)C(=O)NC1CCN(C(=O)c2ccc(C)cc2)CC1 (stereo not drawn) | 0.5% (inactive)
CN(C)CCCNC(=S)NCc1ccc(Cl)cc1 | 0.25% (inactive)
COCc1c(C(=O)OCc2c(C)noc2C)oc2ccccc12 | 0.88% (inactive)
Cn1c(=O)n(Cc2ccco2)c(=N)c2c3c(sc21)CCCC3 | 1.37% (inactive)
O=C1Oc2ccccc2C(=O)/C1=C/c1ccccc1O | 0.25% (inactive)
O=C(Cc1cccs1)N/N=C/c1ccc(OCc2ccccc2)cc1 | 10.5% (active)

Structure (SMILES) | inhibition
CCc1nnc(NS(=O)(=O)c2ccc(NC(=S)NC(=O)c3cccs3)cc2)s1 | 4.73% (inactive)
O=C(NNC(=S)NCc1ccccc1)c1ccc(OC(F)F)cc1 | 1.5% (inactive)
CCOC(=O)Cc1csc(SCC(=O)NC(C)C23CC4CC(CC(C4)C2)C3)n1 (stereo not drawn) | 0.91% (inactive)
CCOC(=O)CSc1nc2c(c(=O)n(C)c(=O)n2C)n1Cc1ccccc1F | 5.16% (inactive)
O=C(c1cccs1)n1nc(NCc2ccccc2)nc1NCc1ccccc1 | 11.2% (active)
CCC(C(=O)OCC(=O)Nc1c(Cl)cc(Cl)cc1Cl)c1ccccc1 (stereo not drawn) | 12.2% (active)
C=CCOC(=O)C1=C[C@@H](c2ccccc2)C[C@@H](OCc2ccc(CO)cc2)O1 | 1.5% (inactive)
COC(=O)c1ccc(C(=O)OC)c(NC(=S)N2CCN(c3cc(Cl)ccc3C)CC2)c1 | 3.51% (inactive)
COc1ccc(OC)c(/C=C/C(=O)OCC(=O)Nc2ccc3c(c2)OCCO3)c1 | 7.42% (inactive)
COc1ccc(/C=C/C(=O)OCC(=O)Nc2cccc(Oc3ccccc3)c2)c(OC)c1 | 16.7% (active)
O=S(=O)(c1ccc2c(c1)OCCO2)N1CCc2ccccc21 | 2.45% (inactive)
C=C(C)C1CC=C(C)/C(=N/NC(=O)CCCNc2cccc(C)c2)C1 (stereo not drawn) | 0.96% (inactive)
O=C(Nc1nnc(SCc2ccc(Cl)cc2Cl)s1)C1COc2ccccc2O1 (stereo not drawn) | 4.44% (inactive)
O=C(COC(=O)c1cc2c(s1)CCCC2)NCc1ccccc1Cl | 4.18% (inactive)
O=C(O)c1ccc(NC(=O)c2cn(-c3ccccc3)nc2-c2ccc(Cl)cc2)cc1 | 6.63% (inactive)
O=C1Cc2ccccc2Sc2ccc(Cl)cc21 | 9.58% (active)
O=C1c2cccc(OCC(=O)N3N=C(c4cccs4)CC3c3ccc(F)cc3)c2CCN1Cc1ccccc1 (stereo not drawn) | 9.86% (active)
CCOC(=O)c1c(NC(=S)NC(=O)c2ccco2)sc2c1CCCC2 | 4.55% (inactive)
C=CCn1c(CCc2ccc(OC(C)C)cc2)n[nH]c1=S | -0.6% (inactive)
O=C(CN1CCOCC1)Nc1c(Cl)cc(Cl)cc1Cl | -0.37% (inactive)
